“And” between values parts separate entries of the source, which are not always exact repeats. Equal entries are not always repeated. About 83,000 compounds went through this panel and 20% of them were active in at least one assay; those are over-represented in the sample as a whole.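 Plates (96-well) were seeded with cells, treated with compound at one concentration, and incubated for 48 hours before percent growth was determined.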 The source made the active and inactive calls.
Tested on: HOP-92 NSCLC
Experiment: NCI-60 one-dose screen, 48 h (100 = growth as untreated, 0 = no growth, -100 = all killed)
Conditions: 0.25 µM
Procedure: Growth inhibition of the HOP-92 human Non-Small Cell Lung tumor cell line is measured as a screen for anti-cancer activity. Cells are grown in 96 well plates and exposed to the test compound for 48 hours. Compounds are tested at a single concentration, which is 10^-5 M for most compounds. The reported endpoint is percent growth (GI% or GIPRCNT), where numbers from 0 - 100% represent growth inhibition, and numbers from -100% - 0 represent cell death. For example, a value of 40 represents 60% growth inhibition. A value of 0 means no net growth occurred over the course of the experiment. A value of -40 indicates 40% of cells at the beginning of the experiment died by the end of the experiment. A value of -100 means all cells are dead at the end of the experiment.
NCI-60 Human Tumor Cell Lines Screen was performed using the standard one-dose NCI protocol, which is described in more detail at https://dtp.cancer.gov/discovery_development/nci-60/default.htm.
Compounds with GIPRCNT values below 10 were considered active. Activity score was based on GIPRCNT using the following formula: […]
Score is 0 for GIPRCNT values of 100 or above, 50 for GIPRCNT values of 0, and 100 for GIPRCNT values of -100.

SMILES | growth
CCCCCCCCCCCCCCCc1ccc(Cl)c(O)c1Cl (tested in a mixture with another compound) | 17.5% (inactive)

Same assay, conditions: 1 µM

SMILES | growth
CNC(=O)c1cc(Oc2ccc(CC(=O)Nc3cc(C(C)(C)C)nn3C)cc2)ccn1 | 74.7% (inactive)

Same assay, conditions: 10 µM

SMILES | growth
CC(C)(C)c1cc(NC(=O)Cc2ccc(-c3cnc4cc(-c5cnn(CCN6CCOCC6)c5)ccc4n3)cc2)no1 | -3.35% (active)
CCCCCCCCCCCCCCCc1ccc(Cl)c(O)c1Cl (tested in a mixture with another compound) | 105% (inactive)
CNC(=O)c1cc(Oc2ccc(CC(=O)Nc3cc(C(C)(C)C)nn3C)cc2)ccn1 | 93.5% (inactive)

Same assay, conditions: 10 µM unless noted

SMILES | growth
Cc1nn(-c2ccccc2)nc1C(=O)Nc1ccccc1C(=O)NCC1CC1 | 75.8% (inactive)
CCOC(=O)Nc1ccc2c(c1)/C(=N\NC(N)=S)c1ccccc1-2 | 71.1% (inactive)
O=[N+]([O-])c1ccccc1N(S(=O)(=O)c1ccccc1)S(=O)(=O)c1ccccc1 | 92.8% (inactive) and 101% (inactive)
CN1CCN(C2CCN(C(=O)Nc3cc(Oc4ccc(NC(=O)C5(C(=O)Nc6ccc(F)cc6)CC5)c(F)c4)ccn3)CC2)CC1 | -43.2% (active) and 68.1% (inactive)
COc1ccc(S(=O)(=O)N2CCOCC2)cc1NC(=O)c1[nH]c(C)c2c1CCCCC2=O | 111% (inactive) and 27% (inactive)
CN(C)CCCN1c2ccccc2Sc2ccc(Cl)cc21 | 47.1% (inactive) and 99.2% (inactive)
CCN(CC)CCCC(C)Nc1ccnc2cc(Oc3ccccc3)ccc12 (stereo unspecified) | -6.39% (active) and 60.3% (inactive)
Cc1ccc(S(=O)(=O)NCN2C(=O)c3ccccc3C2=O)cc1 | 109% (inactive)
COc1cc2c(c(OC)c1OC)-c1ccc(OC)c(=O)cc1[C@@H](NC(C)=O)CC2 | 57.9% (inactive) and 14% (inactive) and 2.37% (active)
CCN(CC)CCNc1cc(-c2cccc(OC(F)(F)F)c2)nc2ccc(N3CCCC3)cc12 | -83.3% (active) and -7.78% (active) and 20.8% (inactive)
O=C(c1ccc(Cl)cc1)C(NCCO)c1ccc(Cl)cc1 (stereo unspecified) | 72.9% (inactive) and 89.4% (inactive)
c1ccc(N(c2ccccc2)c2ccccc2)cc1 | 112% (inactive)
c1ccc2c(CC3=NCCN3)cccc2c1 | 82.3% (inactive) and 87.7% (inactive)
Cc1cc(N=Nc2ccc(C)c(N=Nc3cc(C)c(N)cc3N)c2)c(N)cc1N | 66.2% (inactive)
COc1ccc2c(=O)cc(-c3ccccc3)[nH]c2c1 | 53.8% (inactive)
CC1=CCC2CC1C2(C)C (stereo unspecified) | 75.5% (inactive) and 121% (inactive)
NC(=S)N/N=C(\c1ccc(Br)cc1)C1CC1 | 83.2% (inactive) and 92.7% (inactive)

SMILES | growth
COc1cc2nc(N3CCN(C(=O)C4COc5ccccc5O4)CC3)nc(N)c2cc1OC (stereo unspecified) | 148% (inactive) and 106% (inactive) and 124% (inactive)
COc1ccccc1/C=N\N=C(N/N=C/c1ccccc1OC)N/N=C/c1ccccc1OC | 68.2% (inactive) and 15.3% (inactive)
N#CC(C#N)=C/C=C/c1cccc([N+](=O)[O-])c1 | 23.3% (inactive)
O=C(Cc1cccc2ccccc12)N/N=C/c1ccc2c(c1)CCC2 | 92.9% (inactive)
Oc1ccccc1C=NCC1CCC(CN=Cc2ccccc2O)CC1 (stereo unspecified) | 104% (inactive)
COc1ccc(CCN(C)CCCC(C#N)(c2ccc(OC)c(OC)c2)C(C)C)cc1OC (stereo unspecified) | 81.2% (inactive)
Cn1c(=O)c2[nH]c(CCCCCCCCc3nc4ccccc4[nH]3)nc2n(C)c1=O | 60.4% (inactive)
O=[N+]([O-])c1ccc(Oc2ccccc2)cc1 | 48.8% (inactive) and 77.1% (inactive)
C=C1C(=O)O[C@H]2[C@H]1CC/C(COC(=O)NC1CCC(O)CC1)=C\CC[C@@]1(C)O[C@@H]21 (stereo partly specified) | 71.6% (inactive) and 54.6% (inactive)
CC12CCC(CC1)C(C)(C)O2 | 105% (inactive)
CC(=O)c1ccc2c(c1)N(CCCN1CCN(CCO)CC1)c1ccccc1S2 | -3.7% (active)
CCOc1ccc2c(S(=O)(=O)O)cccc2c1[N+](=O)[O-] | 104% (inactive) and 78.3% (inactive)
Cc1cc(O)c(C(C)C)cc1N | 100% (inactive)
S=C1SCN(Cc2ccccc2)CN1Cc1ccccc1 | 37.3% (inactive)
CC(C)(O)Cn1cc(-c2ccc3nc(OC4CC4)ccc3c2)c2c(N)ncnc21 | 48% (inactive) and 32.8% (inactive)
O[C@H](c1cc(C(F)(F)F)nc2c(C(F)(F)F)cccc12)[C@@H]1CCCCN1 | 9.97% (active) and -8.33% (active)
CC1=C(/C=C/C(C)=C/C=C/C(C)=C/C(=O)Nc2ccc(O)cc2)C(C)(C)CCC1 | 103% (inactive)

Same assay, conditions: 30 µM

SMILES | growth
CC(C)(C)c1cc(NC(=O)Cc2ccc(-c3cnc4cc(-c5cnn(CCN6CCOCC6)c5)ccc4n3)cc2)no1 | -10.6% (active)
CNC(=O)c1cc(Oc2ccc(CC(=O)Nc3cc(C(C)(C)C)nn3C)cc2)ccn1 | 92.6% (inactive)

From PubChem BioAssay (NCI)
